# PG9 binder: binders of HIV-1 gp120 antibody PG9, primary screen, biochemical, TR-FRET; HIV-1 gp120 / PG9 antibody interaction; TR-FRET gp120-PG9 antibody binding; inhibition, % at 6.7 µM; actives 0.43% (n = 360,000); AID 624416, 2012; in the data active = inhibition above about 8.5%
# SMARCA2 act: SMARCA2 (BRM) function activators, primary screen, cell-based, luminescence, high throughput; MG213 cells, MMTV-luciferase reporter, dexamethasone, overnight; activation, % at 9.1 µM; actives 1% (n = 370,000); in the data active = activation above about 7.8%;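 also: 0% = vehicle wells and 100% = reference activator wells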
# AI-2 QS mod: Vibrio harveyi AI-2 quorum sensing modulators, primary screen, JMH597 strain, luminescence/OD600 ratio; Vibrio harveyi JMH597 AI-2 luminescence/OD600 ratio, 9 h; active compounds read low; strain lacks LuxN and CqsS sensors; 0 = neutral-control median; actives 0.4% (n = 300,000); activity change, % at 7.5 µM; in the data active = activity change below about -75%, passing the limit was not always enough;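 also: luminescence divided by OD600 gain over 9 h not by final OD600 alone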
# HSP90 refold inh: HSP90 inhibitors, primary screen, cell lysate, luminescence; Heat shock protein HSP 90 (rabbit reticulocyte lysate; luciferase refolding); Rabbit reticulocyte lysate, luciferase refolding luminescence, 3 h; inhibition, % at 5.6 µM; actives 0.91% (n = 290,000);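 active = inhibition above the screen-wide mean plus 3 SD, computed separately per campaign, cut at about 16% in these data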;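 also: 0% = DMSO wells and 100% = 60 µM geldanamycin wells; inhibitors lower the luminescence because luciferase stays unfolded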
# FXN GAA850 act: FXN promoter activators, primary screen, cell-based, luciferase luminescence, HEK293 lucGAA850 | HEK293 lucGAA850 FXN promoter luciferase reporter, 24 h; percent of 10 µM SAHA response | activation, % at 6 µM | actives 0.56% (n = 360,000) | AID 540364, 2011;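 active = activation above the average of all compounds screened plus 3 SD, cutoff fixed separately per campaign, cut at about 7.5% in these data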;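 also: 0% = DMSO wells and 100% = 10 µM SAHA wells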
# HSF1 inh: HSF1 inhibitors in luciferase reporter cells, primary screen, cell-based, NIH3T3, luminescence. actives 0.77% (n = 300,000). NIH3T3-HGL HSE-luciferase, MG132-induced, luminescence 8 h; active compounds read low. activity change, negative = inhibition, % at 7.5 µM (by protocol);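 active = more than half of replicate wells show activity change below -50%, luminescence cut by over half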;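 also: luciferase reports HSF-1 transcriptional activity via heat shock element; 0% = median of DMSO wells and -100% = zero luminescence signal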
# GAA30 counter: GAA30 FXN promoter activators, confirmation, counter-screen for GAA850 frataxin promoter activator project, cell-based, luminescence, HEK293, lucGAA30, triplicate | shares compounds with FXN GAA850 act | HEK293 lucGAA30 FXN promoter luciferase, 24 h; DMSO = 0%, 5 µM ipriflavone = 100% | activation, % at 6 µM | actives 66% (n = 1,900) | AID 588350, 2011;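 active = mean activation above the mean of solvent-only control wells plus 3 SD, cut at about 22% in these data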;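 also: counterscreen of GAA850 promoter hits where activity marks nonselective or luminescence artifacts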
# FXN GAA850 conf: FXN GAA850 promoter activators in reporter cells, confirmation, cell-based, luminescence, HEK293 lucGAA850, triplicate. activation, % at 6 µM. HEK293 lucGAA850 FXN promoter luciferase reporter, 24 h; 100% = activation by SAHA. AID 588351, 2011. actives 86% (n = 1,900). shares compounds with FXN GAA850 act;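 active = mean activation above a set limit taken from the primary screen, cut at about 8% in these data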;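 also: 0% = DMSO wells and 100% = 10 µM SAHA wells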
# Active calls of the source: *; · = no result shown. This is a sample that favours compounds with a hit; in the whole collection about 3.4% have one here.
SMILES,PG9 binder,SMARCA2 act,AI-2 QS mod,HSP90 refold inh,FXN GAA850 act,HSF1 inh,GAA30 counter,FXN GAA850 conf
CCCCc1ccc(-c2ccc(Br)cc2)nc1,2,4,10,3,8.4*,21,107*,34*
CCOC(=O)c1ccc(N=c2sc(C(=O)OC)cc(=O)n2Cc2ccco2)cc1,-2,0,16,8,15*,89,7,35*
CC[C@@]12C(=O)N(c3cccc(Cl)c3)C(=O)N1[C@H](c1cccc(C)c1)[C@@H]1C(=O)N(Cc3ccccc3)C(=O)[C@@H]12,0,0,9,·,-2,-6,·,·
Nc1ccccc1Nc1cc(-c2ccccc2)[nH]n1,-5,0,14,1,9.3*,10,92*,54*
O=C(O)/C=C/c1ccc([N+](=O)[O-])o1,3,-4,6,-1,3,8,·,·
O=c1oc2cc(O)ccc2s1,-1,-1,14,·,9.6*,13,-4,16*
O=C(/C=C/c1ccccc1)Nn1c(-c2cccs2)nc2ccccc2c1=O,-2,4,4,1,1,11,·,·
O=C(C(Br)=Cc1ccccc1)c1ccccc1,0,-1,·,·,-14,·,·,·
COc1ccc(-c2cc(C(F)(F)F)nc(S(=O)(=O)CCCC(=O)Nc3cc(C)on3)n2)cc1OC,-1,-9,44,0,10*,226,58*,83*
COc1ccc(C(=O)C(=O)N2CCC(Cc3ccccc3)CC2)cc1OC,1,-5,·,·,·,·,·,·
COc1ccc(NC(=O)c2sc3nc(C)cc(C)c3c2N)cc1,0,6,7,-1,5,-5,·,·
CC(=O)N/C(=C\c1ccccc1)C(=O)OCC(=O)NC(C)C12CC3CC(CC(C3)C1)C2 (stereo not drawn),-1,-4,9,-2,13*,-2,30*,13*
C/C(=N\N=C\c1ccccc1F)c1nnn(-c2nonc2N)c1C,1,1,14,-1,10*,-16,88*,31*
O=C(COc1ccc(Cl)cc1[N+](=O)[O-])NC1CCCCC1,2,0,3,-5,8.1*,0,85*,29*
Cc1ccc(S(=O)(=O)N2CCCC2C(=O)N2CCc3ccccc3C2)cc1 (stereo not drawn),·,6,·,·,·,·,·,·
Oc1ccc(C[C@H]2CNC(=S)N2CC2CCCN2C[C@H](Cc2ccccc2)N2C[C@H](Cc3ccc(O)cc3)N(CC3CCCCC3)C2=S)cc1 (stereo partly drawn),-1,-3,·,·,·,·,·,·
COc1ccccc1NC(=O)CN1CCC(n2c(C)nc3cc(F)ccc32)CC1,-2,-1,-1,5,9.1*,-5,1,7.8*
C[C@@H]1CN([C@@H](C)CO)S(=O)(=O)c2ccc(Br)cc2O[C@H]1CN(C)C(=O)Nc1ccc(C(F)(F)F)cc1,-2,-4,·,·,0,·,·,·
COc1ccc(CC(=O)O/N=C(\N)Cc2ccc(OC)cc2)cc1,0,3,-6,3,-2,-5,·,·

# From PubChem
